Read-out in experiment [1]: Interleukin-1 alpha (IL1a), IL1A (gene 3552)
Nature of the experiment: BSK_KF3CT_IL1a: BioMAP Diversity Plus: KF3CT Assay for Interleukin-1 alpha (IL1a) Biomarker Activity (AID 2283070). Conditions: primary human keratinocytes with fibroblasts; actives raise or lower the signal. In outline: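 Primary skin co-culture (keratinocytes, foreskin fibroblasts), 24 h exposure; ELISA for IL-1a; bidirectional curve fit vs DMSO.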

Read-out in experiment [2]: TIMP metallopeptidase inhibitor 2 (TIMP2), TIMP2 (gene 7077)
Nature of the experiment: BSK_KF3CT_TIMP2: BioMAP Diversity Plus: KF3CT Assay for TIMP metallopeptidase inhibitor 2 (TIMP2) Biomarker Activity (AID 2283071). Conditions: primary human keratinocytes with fibroblasts; actives raise or lower the signal. In outline: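 ELISA readout of TIMP-2 in keratinocyte plus foreskin fibroblast co-cultures (human skin primary cells), 24 h post-dose. Gain or loss of signal fitted relative to DMSO.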

Read-out in experiment [3]: Transforming growth factor beta 1 (TGFb1), TGFB1 (gene 7040)
Nature of the experiment: BSK_KF3CT_TGFb1: BioMAP Diversity Plus: KF3CT Assay for Transforming growth factor beta 1 (TGFb1) Biomarker Activity (AID 2283072). Conditions: primary human keratinocytes with fibroblasts; actives raise or lower the signal. In outline:
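Read-out: ELISA for TGF-b1 in keratinocyte/foreskin fibroblast human skin co-culture, 24 h after dosing; bidirectional curve fit vs DMSO baseline; gain or loss of signal scored.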

Read-out in experiment [4]: C-C motif chemokine 2 (Homo sapiens) (UniProt P13500)
Nature of the experiment: BSK_KF3CT_MCP1: BioMAP Diversity Plus: KF3CT Assay for Monocyte Chemoattractant Protein 1 (MCP1/CCL2) Biomarker Activity (AID 2283073). Conditions: primary human keratinocytes with fibroblasts; actives raise or lower the signal. Summed up: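 ELISA readout of MCP-1 after 24 h chemical dosing of a human skin primary co-culture of keratinocytes and foreskin fibroblasts. Activity was fitted in both directions against DMSO.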

Read-out in experiment [5]: Matrix Metallopeptidase 9 (MMP9), MMP9 (gene 4318)
Nature of the experiment: BSK_KF3CT_MMP9: BioMAP Diversity Plus: KF3CT Assay for Matrix Metallopeptidase 9 (MMP9) Biomarker Activity (AID 2283074).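 As to AC50: MMP9 protein level quantified by ELISA in the co-culture.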 Conditions: primary human keratinocytes with fibroblasts; actives raise or lower the signal. In outline: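 ELISA read-out of MMP-9 at 24 h post-dosing in a co-culture of human skin keratinocytes and foreskin fibroblasts. Gain or loss of signal was fitted in both directions against DMSO.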

Read-out in experiment [6]: urokinase plasminogen activator (uPA), PLAU (gene 5328)
The experiment in a line: BSK_KF3CT_uPA: BioMAP Diversity Plus: KF3CT Assay for urokinase plasminogen activator (uPA) Biomarker Activity (AID 2283075). Conditions: primary human keratinocytes with fibroblasts; actives raise or lower the signal. In outline: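 Skin co-culture (keratinocytes + foreskin fibroblasts), human primary; 24 h post-dose; uPA by ELISA; gain/loss fit vs DMSO baseline.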

Read-out in experiment [7]: CD40, CD40 (gene 958)
Nature of the experiment: BSK_LPS_CD40: BioMAP Diversity Plus: LPS Assay for CD40 Biomarker Activity (AID 2283076). Conditions: primary human HUVEC with PBMC; actives raise or lower the signal. Summed up:
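Cells were dosed, incubated 24 h, then assayed for CD40 by ELISA. Gain or loss of signal was analysed relative to DMSO controls. The culture paired human umbilical vein endothelium with peripheral blood mononuclear cells.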

Read-out in experiment [8]: E-selectin (Homo sapiens) (UniProt P16581)
Nature of the experiment: BSK_LPS_Eselectin: BioMAP Diversity Plus: LPS Assay for Eselectin Biomarker Activity (AID 2283077). Conditions: primary human HUVEC with PBMC; actives raise or lower the signal. Summed up: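 Primary human vascular co-culture (endothelium plus PBMC) was dosed with chemical, then E-selectin quantified by ELISA at 24 h. Endpoint values derive from bidirectional curve fitting relative to DMSO.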

Read-out in experiment [9]: Interleukin-8 (IL8), CXCL8 (gene 3576)
Nature of the experiment: BSK_LPS_IL8: BioMAP Diversity Plus: LPS Assay for Interleukin-8 (IL8) Biomarker Activity (AID 2283078). Conditions: primary human HUVEC with PBMC; actives raise or lower the signal. In outline: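 Readout is IL-8 by ELISA, taken 24 h after compounds were added to LPS-stimulated endothelial/PBMC co-cultures. Both increases and decreases relative to DMSO control were scored through bidirectional fitting.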

Experiment [10] is described as follows: BSK_LPS_SRB: Viability Assessment in the BioMAP Diversity Plus: LPS Assay (AID 2283079).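 Also: total protein by sulforhodamine B absorbance as a cytotoxicity measure; measured one day after compound addition.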 Conditions: primary human HUVEC with PBMC. In outline:
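Readout is SRB absorbance at 560 nm (0.1% stain, TCA-fixed parallel cultures) as a total-protein cytotoxicity measure. Cells: primary human umbilical vein endothelium plus peripheral blood mononuclear cells, 24 h after chemical exposure; DMSO served as baseline.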

SMILES strings stand for the structures. The source made the active and inactive calls. The calls were made as follows: active = hit-call score of the fitted dose curve at least 0.9, where 1 is the maximum; inactive = score below 0.9.

Chain of E-selectin (Homo sapiens) (P16581 whole entry, looked up): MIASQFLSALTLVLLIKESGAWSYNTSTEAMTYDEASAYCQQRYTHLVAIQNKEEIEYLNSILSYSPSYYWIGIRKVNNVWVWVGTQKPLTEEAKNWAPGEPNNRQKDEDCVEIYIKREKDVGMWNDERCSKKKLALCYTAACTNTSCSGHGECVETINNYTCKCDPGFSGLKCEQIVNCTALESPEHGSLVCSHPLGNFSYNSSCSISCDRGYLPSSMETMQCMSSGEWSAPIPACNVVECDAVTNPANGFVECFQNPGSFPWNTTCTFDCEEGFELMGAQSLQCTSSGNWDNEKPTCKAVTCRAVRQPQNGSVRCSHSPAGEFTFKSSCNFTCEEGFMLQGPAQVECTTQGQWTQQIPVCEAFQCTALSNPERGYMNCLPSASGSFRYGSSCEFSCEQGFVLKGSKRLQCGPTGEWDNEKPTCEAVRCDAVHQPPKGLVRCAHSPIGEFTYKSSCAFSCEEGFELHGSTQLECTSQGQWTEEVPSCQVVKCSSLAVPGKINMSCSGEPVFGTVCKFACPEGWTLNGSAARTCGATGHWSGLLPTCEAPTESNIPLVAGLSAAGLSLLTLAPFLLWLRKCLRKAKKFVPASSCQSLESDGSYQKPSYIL

As to `Cc1nc(N(C)C)nc(OC(=O)N(C)C)c1C`, the outcome in experiment [1], in [2], in experiment [3], in experiment [4], in experiment [5] and in experiment [6] was inactive. Further, the outcome in [7], in experiment [8], in [9] and in experiment [10] was inactive.
On to `CCC(C)n1c(=O)[nH]c(C)c(Br)c1=O` (stereo unspecified), for which the outcome in experiment [1], in experiment [2], in experiment [3], in [4], in experiment [5] and in experiment [6] was inactive. In addition, the outcome in experiment [7], in experiment [8], in [9] and in experiment [10] was inactive.
Take `COCC(=O)N(c1c(C)cccc1C)C(C)C(=O)OC` (stereo unspecified): the result in experiment [1], in [2], in [3], in experiment [4], in experiment [5] and in [6] was inactive. In addition, the outcome in experiment [7], in experiment [8], in [9] and in experiment [10] was inactive.
For `CNC(=O)N(C)c1nnc(C(C)(C)C)s1`, the outcome in [1], in experiment [2], in experiment [3], in [4], in [5] and in experiment [6] was inactive. In addition, the outcome in experiment [7], in [8], in [9] and in experiment [10] was inactive.
Consider `CC1(C)CCC(=Cc2ccc(Cl)cc2)C1(O)Cn1cncn1` (stereo unspecified), for which the result in [1], in experiment [2], in experiment [3], in [4], in experiment [5] and in experiment [6] was inactive. Further, the outcome in [7], in experiment [8], in [9] and in experiment [10] was inactive.
In general, AC50 refers to the concentration at which the activity in the assay is half-maximal. In the case of `Cc1ccc(N=CN(C)C=Nc2ccc(C)cc2C)c(C)c1`, the result in experiment [1], in experiment [3] and in [4] was inactive. Further, the concentration at half-maximal activity (AC50) in experiment [2] is 26.2 µM (active); in experiment [5] it was 31.3 µM (active); in experiment [6], 26.9 µM (active); in experiment [7], 29.5 µM (active); in experiment [8], 31.1 µM (active); in [9] it was 33.6 µM (active). The AC50 in [10] was 31.7 µM (active).
On to `O=C(O)c1c(Cl)ccc2cc(Cl)cnc12`, for which the outcome in [1], in [2], in experiment [3], in experiment [4], in experiment [5] and in [6] was inactive. Also, the result in experiment [7], in experiment [8], in experiment [9] and in experiment [10] was inactive.
With `CO/N=C(/C1=NOCCO1)c1ccccc1Oc1ncnc(Oc2ccccc2Cl)c1F`, the AC50 is 20 µM (active) in experiment [1]; 28.6 µM (active) in experiment [4]; 30.6 µM (active) in experiment [5]; 13 µM (active) in [7]; 15.2 µM (active) in experiment [8]; 20 µM (active) in experiment [9]. The concentration at half-maximal activity (AC50) in experiment [10] is 11.4 µM (active). Further, the result in [2], in [3] and in [6] was inactive.
In the case of `CCNP(=S)(OC)O/C(C)=C/C(=O)OC(C)C` (stereo unspecified), the outcome in experiment [1], in experiment [2], in [3], in experiment [5], in [6] and in experiment [7] was inactive. For the same molecule, the outcome in [8], in [9] and in experiment [10] was inactive. In addition, in [4], the half-maximal activity concentration (AC50) was 0.733 µM (active).
As to `CCCC(=NOCC)C1=C(O)CC(CC(C)SCC)CC1=O` (stereo unspecified), the result in [1], in [2], in experiment [3], in experiment [4], in [5] and in experiment [7] was inactive. Moreover, the result in experiment [8], in experiment [9] and in experiment [10] was inactive.
With `CCCCOCN(C(=O)CCl)c1c(CC)cccc1CC`, the AC50 in [1] is 35.3 µM (active); in experiment [2] it was 31.6 µM (active); in experiment [3] it was 32.7 µM (active); in experiment [4] it was 39.1 µM (active); in experiment [5] it was 25.7 µM (active); in experiment [6], 31.3 µM (active). For the same molecule, the half-maximal activity concentration (AC50) in experiment [7] was 22.5 µM (active); in experiment [8], 31.3 µM (active); in experiment [9] it was 28 µM (active); in experiment [10], 29.2 µM (active).
With `N#CN=C1SCCN1Cc1ccc(Cl)nc1`, the outcome in experiment [1], in experiment [2], in experiment [3], in experiment [4], in [5] and in experiment [6] was inactive. Further, the result in experiment [7], in experiment [8], in [9] and in experiment [10] was inactive.
With `CC(C)=CC1C(C(=O)OCc2coc(Cc3ccccc3)c2)C1(C)C` (stereo unspecified), the outcome in [1], in experiment [2], in [3], in experiment [4], in [5] and in experiment [6] was inactive. The result in [7], in experiment [9] and in experiment [10] was inactive. In addition, the concentration at half-maximal activity (AC50) in [8] is 12.1 µM (active).
`COP(=S)(OC)SCn1nnc2ccccc2c1=O`: the result in [1], in [2], in experiment [3], in experiment [4], in [5] and in [6] was inactive. Moreover, the outcome in [7], in experiment [8], in [9] and in experiment [10] was inactive.
Consider `COc1ccc(-c2ccccc2)cc1NNC(=O)OC(C)C`, for which the outcome in [1], in [2], in experiment [3], in experiment [4], in experiment [5] and in experiment [6] was inactive. Also, the result in experiment [7], in [8], in experiment [9] and in experiment [10] was inactive.
As to `CCCN(CC)CC1COC2(CCC(C(C)(C)C)CC2)O1` (stereo unspecified), the outcome in experiment [1], in experiment [3], in experiment [5], in experiment [7], in experiment [8] and in experiment [10] was inactive. In addition, the AC50 in [2] is 6.62 µM (active); in [4] it was 0.739 µM (active); in [9], 15.7 µM (active).
`Cn1c(-c2ccccc2)cc(-c2ccccc2)[n+]1C`: the result in experiment [1], in experiment [3], in experiment [4], in experiment [5], in experiment [7] and in [8] was inactive. The outcome in [9] and in experiment [10] was inactive. For the same molecule, in experiment [2], the half-maximal activity concentration (AC50) was 23.8 µM (active).
Consider `COc1cc(Cl)c(OC)cc1Cl`, for which the outcome in experiment [1], in [2], in experiment [3], in [4], in [5] and in experiment [7] was inactive. For the same molecule, the outcome in experiment [8], in [9] and in [10] was inactive.
As to `O=c1n(Cl)c(=O)n(Cl)c(=O)n1Cl`, the outcome in [1], in experiment [2], in experiment [3], in [4], in experiment [5] and in experiment [7] was inactive. For the same molecule, the outcome in [8], in experiment [9] and in experiment [10] was inactive.
As for `CCOc1nc(C(Cl)(Cl)Cl)ns1`, the result in experiment [1], in experiment [2], in experiment [3], in experiment [5], in experiment [6] and in [7] was inactive. In addition, the outcome in [8], in [9] and in [10] was inactive.
In the case of `O=C1C2CC=CCC2C(=O)N1SC(Cl)(Cl)Cl` (stereo unspecified), the concentration at half-maximal activity (AC50) in experiment [2] was 11.2 µM (active); in experiment [4] it was 11.8 µM (active); in experiment [5], 8.54 µM (active); in [7], 22.3 µM (active); in experiment [8], 29.5 µM (active); in experiment [9], 25.2 µM (active). In addition, in [10], the result was inactive.

Values taken from PubChem BioAssay (EPA / NIEHS).
